Measurements as given in PubChem BioAssay (NCI).
Compounds without any hit were thinned out: in the full panel of roughly 83,000, 20% have a hit.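 48-hour exposure, single concentration, 96-well plates; percent growth endpoint where 0 means no net growth. Active: below 10.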 Activity calls are given as the source filed them.

How the values were obtained:
Assay in all cases: NCI-60 one-dose screen, 48 h (100 = growth as untreated, 0 = no growth, -100 = all killed)
Conditions in all cases: 10 µM unless noted
SR leukemia = tested on: SR leukemia
RPMI-8226 leukemia = tested on: RPMI-8226 leukemia
OVCAR-8 ovarian = tested on: OVCAR-8 ovarian
OVCAR-5 ovarian = tested on: OVCAR-5 ovarian
OVCAR-4 ovarian = tested on: OVCAR-4 ovarian
SK-OV-3 ovarian = tested on: SK-OV-3 ovarian
IGROV1 ovarian = tested on: IGROV1 ovarian
OVCAR-3 ovarian = tested on: OVCAR-3 ovarian
HS 578T breast = tested on: HS 578T breast
NCI/ADR-RES ovarian = tested on: NCI/ADR-RES ovarian

Measured: growth

Nc1nc(N)c(-c2ccc(Cl)cc2)c(/C=C/c2ccc([N+](=O)[O-])cc2)n1
inactive: SR leukemia 44% | RPMI-8226 leukemia 67% | OVCAR-8 ovarian 89.2% | OVCAR-5 ovarian 108% | OVCAR-4 ovarian 77.3% | SK-OV-3 ovarian 114% | IGROV1 ovarian 22.4% | OVCAR-3 ovarian 75.9% | HS 578T breast 60.5% | NCI/ADR-RES ovarian 68.3%

C=C1C(=O)O[C@H]2[C@H]1CC/C(C(=O)NCCCCCCCCNC(=O)/C1=C/CC[C@@]3(C)O[C@H]3[C@H]3OC(=O)C(=C)[C@@H]3CC1)=C\CC[C@@]1(C)O[C@@H]21
inactive: SR leukemia 20.2% | RPMI-8226 leukemia 33.6% | OVCAR-8 ovarian 93.4% | OVCAR-5 ovarian 97.1% | OVCAR-4 ovarian 73.1% | SK-OV-3 ovarian 93.5% | IGROV1 ovarian 63.3% | OVCAR-3 ovarian 33.1% | HS 578T breast 90.5% | NCI/ADR-RES ovarian 103%

CN1CCN(c2ccc(Nc3ncc(Cl)c(NC[C@@H]4CCCO4)n3)cc2)CC1
active: SR leukemia -0.801% | HS 578T breast 6.95%
inactive: RPMI-8226 leukemia 29.5% | OVCAR-8 ovarian 27.5% | OVCAR-5 ovarian 18.1% | OVCAR-4 ovarian 29.7% | SK-OV-3 ovarian 28.6% | IGROV1 ovarian 23.4% | OVCAR-3 ovarian 42.8% | NCI/ADR-RES ovarian 31.3%

COc1cc(-c2cccc([N+](=O)[O-])c2)c(-c2nc(-c3ccccc3)c(-c3ccccc3)n2C2CC2)cc1OC
inactive: SR leukemia 57.2% | RPMI-8226 leukemia 10.8% | OVCAR-8 ovarian 62.8% | OVCAR-5 ovarian 87.3% | OVCAR-4 ovarian 62.2% | SK-OV-3 ovarian 80% | IGROV1 ovarian 78.5% | OVCAR-3 ovarian 66.5% | HS 578T breast 83.4% | NCI/ADR-RES ovarian 62%

CC(=O)C(C(C)=O)c1nc2sc3cc(Cl)ccc3n2c(=N)c1C#N
inactive: SR leukemia 33.6% | RPMI-8226 leukemia 60.8% | OVCAR-8 ovarian 90.5% | OVCAR-5 ovarian 94.8% | OVCAR-4 ovarian 71.9% | SK-OV-3 ovarian 93.8% | IGROV1 ovarian 70.4% | OVCAR-3 ovarian 86.1% | HS 578T breast 48.5% | NCI/ADR-RES ovarian 88.3%

N[C@@H]1CCC[C@H]1NCCCCN1C(=O)c2cccc3cccc(c23)C1=O
inactive: SR leukemia 18.1% | RPMI-8226 leukemia 77.7% | OVCAR-8 ovarian 45% | OVCAR-5 ovarian 80.9% | OVCAR-4 ovarian 47.2% | SK-OV-3 ovarian 96.9% | IGROV1 ovarian 59.9% | OVCAR-3 ovarian 69.9% | HS 578T breast 71.8% | NCI/ADR-RES ovarian 82.4%

CC(C)c1ccc(C(=O)OC(=O)c2ccc(C(C)C)cc2)cc1
inactive: SR leukemia 60.2% | RPMI-8226 leukemia 82.9% | OVCAR-8 ovarian 100% | OVCAR-5 ovarian 89.2% | OVCAR-4 ovarian 105% | SK-OV-3 ovarian 110% | IGROV1 ovarian 98.8% | OVCAR-3 ovarian 106% | HS 578T breast 104% | NCI/ADR-RES ovarian 95.4%

CCNCCNc1cc(-c2ccc(C#N)cc2)c(C#N)c2nc3ccccc3n12
active: SR leukemia -1.04% | OVCAR-4 ovarian -34% | OVCAR-3 ovarian -47.7%
inactive: RPMI-8226 leukemia 51.6% | OVCAR-8 ovarian 38.7% | OVCAR-5 ovarian 75.6% | SK-OV-3 ovarian 87.4% | IGROV1 ovarian 47.7% | HS 578T breast 25.2% | NCI/ADR-RES ovarian 60.9%

C=CC(=O)N[C@@H](Cc1ccc(-c2cc(Cl)cc(Cl)c2)cc1)[C@@H](O)[C@H](O)C(=O)O
inactive: SR leukemia 92.8% | RPMI-8226 leukemia 105% | OVCAR-8 ovarian 85.9% | OVCAR-5 ovarian 86.8% | OVCAR-4 ovarian 99.9% | SK-OV-3 ovarian 91.6% | IGROV1 ovarian 105% | OVCAR-3 ovarian 114% | HS 578T breast 92.9% | NCI/ADR-RES ovarian 95.6%

Cc1ccc(-n2nnc(C3=NCCc4c3[nH]c3ccc(Cl)cc43)c2C)cc1
inactive: SR leukemia 52.8% | RPMI-8226 leukemia 58.6% | OVCAR-8 ovarian 66.8% | OVCAR-5 ovarian 80.2% | OVCAR-4 ovarian 76.8% | SK-OV-3 ovarian 87% | IGROV1 ovarian 90.5% | OVCAR-3 ovarian 83.5% | HS 578T breast 87.8% | NCI/ADR-RES ovarian 76.3%

CCc1c(C(=O)N[C@@H]2c3cc(Cl)ccc3CC[C@@H]2O)[nH]c(C)c1C(C)=O
inactive: SR leukemia 52.5% | RPMI-8226 leukemia 59.7% | OVCAR-8 ovarian 71.4% | OVCAR-5 ovarian 97.9% | OVCAR-4 ovarian 95.9% | SK-OV-3 ovarian 74.4% | IGROV1 ovarian 59% | OVCAR-3 ovarian 81.8% | HS 578T breast 77.5% | NCI/ADR-RES ovarian 82.7%

CC(C)(O)c1cccc(F)c1
inactive: SR leukemia 96.9% | RPMI-8226 leukemia 103% | OVCAR-8 ovarian 107% | OVCAR-5 ovarian 99.3% | OVCAR-4 ovarian 112% | SK-OV-3 ovarian 135% | IGROV1 ovarian 104% | OVCAR-3 ovarian 127% | HS 578T breast 103% | NCI/ADR-RES ovarian 102%

Cc1cc(NS(=O)(=O)c2ccccc2)c(OS(=O)(=O)c2ccccc2)cc1C
inactive: SR leukemia 94.6% | RPMI-8226 leukemia 84.1% | OVCAR-8 ovarian 95.1% | OVCAR-5 ovarian 114% | OVCAR-4 ovarian 106% | SK-OV-3 ovarian 108% | IGROV1 ovarian 122% | OVCAR-3 ovarian 110% | HS 578T breast 101% | NCI/ADR-RES ovarian 102%

Cc1nn(-c2ccccc2)c2c1C(c1ccc([N+](=O)[O-])cc1)C(C#N)=C(N)O2 (stereo not given)
inactive: SR leukemia 91.5% | RPMI-8226 leukemia 74.1% | OVCAR-8 ovarian 90.9% | OVCAR-5 ovarian 106% | OVCAR-4 ovarian 100% | SK-OV-3 ovarian 107% | IGROV1 ovarian 82.9% | OVCAR-3 ovarian 122% | HS 578T breast 103% | NCI/ADR-RES ovarian 104%

CCCCCCNC(=O)c1cc(NCc2cc(O)ccc2O)ccc1O
active: SR leukemia 7.38% | RPMI-8226 leukemia -12.3%
inactive: OVCAR-8 ovarian 30.9% | OVCAR-5 ovarian 77.5% | OVCAR-4 ovarian 66.5% | SK-OV-3 ovarian 74.5% | IGROV1 ovarian 70.7% | OVCAR-3 ovarian 27.4% | HS 578T breast 70.5% | NCI/ADR-RES ovarian 59.2%

COc1ccc(N(C)c2nc(Cl)nc3cnn(C)c23)cc1
inactive: SR leukemia 13.2% | RPMI-8226 leukemia 28.2% | OVCAR-8 ovarian 12.6% | OVCAR-5 ovarian 33% | OVCAR-4 ovarian 48.2% | SK-OV-3 ovarian 10.6% | IGROV1 ovarian 23.7% | HS 578T breast 37.8%
active: OVCAR-3 ovarian 4.74% | NCI/ADR-RES ovarian 2.72%

Nc1ccn(C2OC(F)(CO)C(O)C2F)c(=O)n1 (stereo not given)
inactive: SR leukemia 90.4% | RPMI-8226 leukemia 106% | OVCAR-8 ovarian 22.4% | OVCAR-5 ovarian 97.4% | OVCAR-4 ovarian 73.2% | SK-OV-3 ovarian 33.4% | IGROV1 ovarian 49.8% | OVCAR-3 ovarian 66.8% | HS 578T breast 78.8% | NCI/ADR-RES ovarian 18.4%

C[C@@H]1CC[C@@H]2[C@@H]1[C@H](OC(=O)/C=C/c1ccccc1)[C@]1(CCCOCCOCCOCCOC(=O)CCCC[C@@H]3SC[C@@H]4NC(=O)N[C@@H]43)C[C@@H](OC(=O)CO)[C@@]2(C)O1
inactive: SR leukemia 88.3% | RPMI-8226 leukemia 112% | OVCAR-8 ovarian 113% | OVCAR-5 ovarian 101% | OVCAR-4 ovarian 95.7% | SK-OV-3 ovarian 102% | IGROV1 ovarian 107% | OVCAR-3 ovarian 104% | HS 578T breast 99.5% | NCI/ADR-RES ovarian 105%

NC(N)=N/N=C(/c1ccccc1)c1ccc(N)cc1
inactive: SR leukemia 88.8% | RPMI-8226 leukemia 150% | OVCAR-8 ovarian 108% | OVCAR-5 ovarian 103% | OVCAR-4 ovarian 132% | SK-OV-3 ovarian 99.3% | IGROV1 ovarian 127% | OVCAR-3 ovarian 112% | HS 578T breast 150% | NCI/ADR-RES ovarian 106%

Fc1ccc(Nc2ccc3cc(OCCCN4CCOCC4)ccc3n2)cc1F
active: SR leukemia 8.16%
inactive: RPMI-8226 leukemia 49.5% | OVCAR-8 ovarian 66.8% | OVCAR-5 ovarian 56.8% | OVCAR-4 ovarian 49.4% | SK-OV-3 ovarian 72.8% | IGROV1 ovarian 72.8% | OVCAR-3 ovarian 68.1% | HS 578T breast 40.6% | NCI/ADR-RES ovarian 59.8%
